Screening results (PubChem BioAssay)
Hits are enriched below; roughly 3.5% of the tested compounds scored in any of these assays.
TEAD-YAP block = TEAD-YAP interaction inhibition. HEK-TIYL cells, TEAD-Gal4/YAP UAS-luciferase luminescence. inhibition, % at 9.12 µM. actives 1.4% (n = 640,000); in the data active means inhibition above about 32%;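 further: 0% = median of test compound wells and 100% = reference inhibitor wells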
MITF primary = blocks human microphthalmia-associated transcription factor. AlphaScreen MITF homodimerization, bead proximity signal. inhibition, % at 2.6 µM. actives 0.91% (n = 650,000); in the data active means inhibition above about 50%;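 further: 0% = vehicle wells with protein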
GPR151 ag = human GPR151 activation; Q8TDV0; PathHunter beta-arrestin GPR151 cells, luminescence; activation, % at 11.2 µM; actives 1% (n = 650,000); AID 1508602; in the data active means activation above about 4.9%;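 further: 0% = median of compound wells and 100% = cells with positive control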
FBW7 activator = activators of human E3 ligase FBW7; AlphaScreen FBW7–phospho-cyclin E peptide binding, activator screen; normalized activity (activation), % at 26.1 µM; actives 0.13% (n = 650,000); AID 1259310; in the data active means normalized activity above about 1.9%;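 further: purified mutant Fbw7 with reduced substrate affinity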
Target sequence (Q969H0 whole entry, looked up): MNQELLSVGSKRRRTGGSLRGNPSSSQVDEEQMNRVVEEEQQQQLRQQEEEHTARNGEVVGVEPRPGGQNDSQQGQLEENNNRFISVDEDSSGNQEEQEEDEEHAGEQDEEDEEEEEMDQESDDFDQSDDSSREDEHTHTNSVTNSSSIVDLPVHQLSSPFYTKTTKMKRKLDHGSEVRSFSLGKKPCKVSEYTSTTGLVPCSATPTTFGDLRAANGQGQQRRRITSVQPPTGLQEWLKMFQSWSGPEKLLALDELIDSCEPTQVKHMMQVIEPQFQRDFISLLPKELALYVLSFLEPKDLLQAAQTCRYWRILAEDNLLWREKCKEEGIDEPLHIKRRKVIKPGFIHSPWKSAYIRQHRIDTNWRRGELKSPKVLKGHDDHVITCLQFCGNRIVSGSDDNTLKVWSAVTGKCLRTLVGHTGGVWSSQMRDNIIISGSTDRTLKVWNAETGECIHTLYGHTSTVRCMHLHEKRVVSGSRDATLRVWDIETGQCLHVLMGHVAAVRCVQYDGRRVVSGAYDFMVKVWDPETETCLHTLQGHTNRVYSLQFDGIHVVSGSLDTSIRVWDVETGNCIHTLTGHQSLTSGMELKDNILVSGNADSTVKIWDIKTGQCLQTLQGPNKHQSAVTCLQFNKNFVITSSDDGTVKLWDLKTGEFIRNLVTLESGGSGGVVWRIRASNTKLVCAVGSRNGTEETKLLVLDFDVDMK
An asterisk follows results filed as active.

How did CC[n+]1ccc(/C=C2\C=Cc3ccccc3N2C)cc1 do in these assays?
TEAD-YAP block: 85.4*; MITF primary: 2.3; GPR151 ag: 0.2; FBW7 activator: -0.1

How did COc1ccc(CCNc2nc(SCC(=O)N3CCN(c4ccccc4OC)CC3)nc3ccccc23)cc1OC do in these assays?
TEAD-YAP block: 34.4*; MITF primary: -0.8; GPR151 ag: -0.9; FBW7 activator: 0.9

How did Clc1ccc(-n2ncc3c(NCCN4CCOCC4)ncnc32)cc1 do in these assays?
TEAD-YAP block: 42.0*; MITF primary: -2.9; GPR151 ag: 0.8; FBW7 activator: 0.0

How did CC(C)(C)NCCCOc1ccc(Cl)cc1Cl do in these assays?
TEAD-YAP block: -8.6; MITF primary: -11.4; GPR151 ag: -0.3; FBW7 activator: -0.2

How did CSCCOC(=O)c1[nH]c2c(c1C)C(=O)CC(c1ccccc1)C2 (stereo not given) do in these assays?
TEAD-YAP block: 45.4*; MITF primary: -1.6; GPR151 ag: 2.1; FBW7 activator: 0.1

What do the screens show for `CCOC(=O)COc1ccc2c(oc(=O)c3ccccc32)c1C`?
TEAD-YAP block: 4.8; MITF primary: -4.7; GPR151 ag: -0.7; FBW7 activator: -0.1

What do the screens show for `COc1ccc(S(=O)(=O)NC(C)C(=O)Nc2ccccc2)cc1` (stereo not given)?
TEAD-YAP block: 0.5; MITF primary: 16.4; GPR151 ag: 0.0; FBW7 activator: 0.2

Results for Nc1cccc(-c2nc(NCCN3CCOCC3)c3ncn(-c4ccccc4)c3n2)c1 ?
TEAD-YAP block: 57.9*; MITF primary: -2.8; GPR151 ag: -2.7; FBW7 activator: -0.1

Results for CO[C@H]1/C=C/O[C@@]2(C)Oc3c(C)c(O)c4c(O)c(c(/C=N\N5CCN(C)CC5)c(O)c4c3C2=O)NC(=O)/C(C)=C\C=C\C(C)[C@H](O)[C@@H](C)[C@@H](O)[C@@H](C)[C@@H](OC(C)=O)[C@@H]1C (stereo not given in full) ?
TEAD-YAP block: 1.6; MITF primary: -13.9; GPR151 ag: -1.5; FBW7 activator: -0.1

Results for O=C(Nc1ccc(N2CCCCC2)cc1)c1ncn[nH]1 ?
TEAD-YAP block: 82.1*; MITF primary: 50.5; GPR151 ag: -7.2; FBW7 activator: -0.9

Results for COc1ccc(Nc2nc(N)c3ccccc3n2)cc1 ?
TEAD-YAP block: 72.6*; MITF primary: 23.3; GPR151 ag: -10.6; FBW7 activator: 0.2

Results for Cc1ccc(N(C(=O)c2cc(Cl)ccc2[N+](=O)[O-])C(=O)N2CCCCC2)cc1 ?
TEAD-YAP block: 9.7; MITF primary: 0.8; GPR151 ag: 0.8; FBW7 activator: -0.4

What do the screens show for `COc1ccc(C2C(C(=O)NCCN(C)C)c3ccccc3C(=O)N2c2ccc(OC)cc2)cc1` (stereo not given)?
TEAD-YAP block: 1.5; MITF primary: -4.3; GPR151 ag: 0.4; FBW7 activator: 0.5

Results for COc1cccc(CC(=O)NCCCNc2nc3cc4c(cc3cc2C#N)OCO4)c1 ?
TEAD-YAP block: 60.5*; MITF primary: 2.3; GPR151 ag: -2.3; FBW7 activator: 0.7

Results for CN1CCN(c2cc(NCc3ccco3)c3c4c(onc24)-c2ccccc2C3=O)CC1 ?
TEAD-YAP block: -11.8; MITF primary: 56.1*; GPR151 ag: 0.2; FBW7 activator: -1.1

How did COc1ccc(C(=O)Cn2ccsc2=N)cc1 do in these assays?
TEAD-YAP block: -52.5; MITF primary: -5.1; GPR151 ag: -1.7; FBW7 activator: 0.2

What do the screens show for `Cc1ccccc1CN1CCN(c2ccccn2)CC1`?
TEAD-YAP block: -15.0; MITF primary: -0.3; GPR151 ag: -0.7; FBW7 activator: -0.1

How did Cc1cccc(NC(=O)N2CCC(c3nnc(C4CC4)s3)CC2)c1 do in these assays?
TEAD-YAP block: -1.2; MITF primary: 9.0; GPR151 ag: 0.4; FBW7 activator: 3.1*

How did CCn1c(O)c(C=Nc2cccc(Cl)c2)c(=O)[nH]c1=S do in these assays?
TEAD-YAP block: 1.4; MITF primary: 12.9; GPR151 ag: 0.3; FBW7 activator: 0.1

What do the screens show for `Oc1c(C(c2cccnc2)N2CCCCC2)ccc2cccnc12` (stereo not given)?
TEAD-YAP block: 13.7; MITF primary: 92.3*; GPR151 ag: 0.2; FBW7 activator: -0.3

Results for COc1ccc(N2CCN(C3CCN(C(C)=O)CC3)CC2)cc1 ?
TEAD-YAP block: -0.3; MITF primary: 2.8; GPR151 ag: 0.7; FBW7 activator: -0.1

How did CCOC(=O)c1c(C)[nH]c(C(=O)N/N=C\c2ccccc2Cl)c1C do in these assays?
TEAD-YAP block: 40.1*; MITF primary: -7.2; GPR151 ag: 3.1; FBW7 activator: 0.0

Results for CCOc1cc([N+](=O)[O-])cc(/C=N/NC(=O)c2cc(C(C)(C)C)[nH]n2)c1O ?
TEAD-YAP block: 25.2; MITF primary: 66.4*; GPR151 ag: 0.5; FBW7 activator: -0.1

What do the screens show for `COc1cccc(Nc2cc(C)nc3ccc(Cl)cc23)c1`?
TEAD-YAP block: 43.7*; MITF primary: 8.0; GPR151 ag: 0.0; FBW7 activator: -0.1
